In the library only some 1.4% were active in any assay of this set; here they are far more common.
Polio RdRp inh = poliovirus RdRp elongation inhibitors, primary screen, biochemical, fluorescence polarization, total intensity; % elongation, % (compound at 16.7 µg/mL); Genome polyprotein (Poliovirus type 1 (strain Mahoney)), P03300; AID 588519, 2011; 150,000 compounds, 0.66% hits; poliovirus polymerase elongation; hits give low values; in the data active means % elongation below about 90%
AID504770 = growth inhibition of E. coli YBA685, primary screen, V. cholerae RctB inhibitors; AID 504770, 2011; E. coli YBA685 rctB-dependent plasmid, OD600 growth, 3 h; hits give low values; z-score (no concentration beside the values); 130,000 compounds, 0.27% hits; in the data active means z-score below about -2, passing the limit was not always enough
MenB inh = M. tuberculosis MenB inhibitors, primary screen, biochemical, absorbance; MenB enzyme assay, absorbance read-out; inhibition, % (no concentration beside the values); 100,000 compounds, 0.43% hits; in the data active means inhibition above about 21%, passing the limit was not always enough
Mtb MbtI inh = MbtI salicylate synthase inhibitors, primary screen, biochemical, fluorescence intensity. purified MbtI enzyme, fluorescence intensity read-out. AID 493033, 2011. 100,000 compounds, 0.89% hits. inhibition, % (concentration not given with the values). P9WFX0; in the data active means inhibition mostly above about 56%, no sharp cut-off; inactive means mostly below about 77%
Target sequence (P9WFX0 whole entry, looked up): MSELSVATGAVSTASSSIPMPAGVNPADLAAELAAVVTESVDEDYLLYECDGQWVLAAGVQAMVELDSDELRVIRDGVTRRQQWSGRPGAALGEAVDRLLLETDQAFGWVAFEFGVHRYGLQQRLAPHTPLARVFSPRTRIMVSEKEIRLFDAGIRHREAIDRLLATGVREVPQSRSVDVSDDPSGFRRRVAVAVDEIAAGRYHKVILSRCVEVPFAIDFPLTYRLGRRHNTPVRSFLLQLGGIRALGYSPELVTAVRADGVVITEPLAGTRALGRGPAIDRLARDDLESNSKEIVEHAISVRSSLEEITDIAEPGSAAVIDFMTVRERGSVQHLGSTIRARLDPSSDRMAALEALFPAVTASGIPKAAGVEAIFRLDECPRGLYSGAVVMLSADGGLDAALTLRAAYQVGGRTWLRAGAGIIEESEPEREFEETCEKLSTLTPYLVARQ
Of the large screens only hits and unclear results are named; the others gave an inactive call; ! = not confirmed by another sample.

C=CCN1CC(C(N)=O)Oc2ccccc21 (stereo not drawn)	none
O=C(CSc1nnc(-c2cccs2)n1C1CC1)N1CCCC1c1ccc2c(c1)OCCCO2 (stereo not drawn)	none
CC1CC(C)CN(CCC(=O)Nc2ccccc2F)C1 (stereo not drawn)	none
Cc1cc(C(=O)O)c2cc(O)ccc2n1	none (no result: Mtb MbtI inh)
Brc1ccc(NCc2ccco2)cc1	none
Cn1c(SCC(=O)NC(=O)Nc2ccccc2F)nc2cc(S(N)(=O)=O)ccc21	Polio RdRp inh 85.0, Mtb MbtI inh 96.0
CCOc1ccc(NC(=O)C(C#N)=C2CCCCCC2)cc1	none (no result: Mtb MbtI inh)
O=C(Nc1ccc(NC(=O)c2ccccc2O)cc1)c1ccccc1	none (no result: Polio RdRp inh, MenB inh, Mtb MbtI inh)
Cc1nnc(-c2ccccn2)[nH]c1=O	none
Brc1ccccc1C=Nc1cccc2cnccc12	Polio RdRp inh 81 (no result: MenB inh)
CC1(C)CSC(=NCCc2ccccc2)N1C(=O)/C=C/c1ccco1	none
O=c1[nH]c2cc(Br)cnc2[nH]1	Polio RdRp inh 66
Cc1ccccc1NC(=O)c1c(NC(=O)C(C)Oc2cccc(Cl)c2)sc2c1CCCC2 (stereo not drawn)	Polio RdRp inh 87.0 (no result: AID504770, MenB inh, Mtb MbtI inh)
Nn1cnn(CC(=O)Nc2nccs2)c1=S	Polio RdRp inh 74.0 (no result: Mtb MbtI inh)
CCN(CC)/N=N/c1[nH]nc2nc(C)cc(C)c12	AID504770 -7.5 (no result: Mtb MbtI inh)
Nc1ccc2c(c1)C(=O)N(CC1CCCO1)C2=O (stereo not drawn)	none
c1ccc(-c2nnc3n2N=C(c2cccs2)CS3)cc1	none
Cc1nn2c(N(C)CCO)c3c(nc2c1-c1ccc(F)cc1)CCCC3	none
CCS(=O)(=O)c1ccc2oc(=O)c(/C=C(\O)c3ccco3)nc2c1	none
CS(=O)(=O)N(CCc1ccccc1)CC(=O)N1CCOCC1	MenB inh 34
COc1cccc(OC)c1CNC(=O)c1cnccc1C(F)(F)F	none (no result: Polio RdRp inh, MenB inh, Mtb MbtI inh)
O=C(NCc1ccco1)C(=S)NCc1ccccc1	Mtb MbtI inh 68
COC(=O)C1=C(C)NC(C)=C(C(=O)c2ccccc2)C1c1ccc(Br)cc1 (stereo not drawn)	none (no result: MenB inh)
Cc1sc2ncnc(N)c2c1C	Polio RdRp inh 67
Cc1ccc2oc(=O)c(/C=C(\O)CC(C)C)nc2c1	MenB inh 69.2
O=C(CCCn1nc(-c2ccccc2)c2ccccc21)N1CCc2ccccc21	none
CCn1c(CSc2nc3ccccc3s2)nnc1SCC(=O)C(C)(C)C	none
Cc1cccc2nc(=S)n(C(=O)c3ccc(F)cc3)n12	Polio RdRp inh 74 (no result: Mtb MbtI inh)
C/C(O)=C(\C#N)P(C)(=O)OC(C)C (stereo not drawn)	MenB inh 41
Cc1cccc(Nc2nc3nonc3nc2Cl)c1	Polio RdRp inh 48.0 (no result: Mtb MbtI inh)
C=CCN1C(=O)/C(=C/c2ccco2)C(=O)NC1=S	Mtb MbtI inh 86
Cc1ccc(S(=O)(=O)c2[nH]c(-c3ccccc3)nc2SCCC(=O)O)cc1	none (no result: AID504770, MenB inh, Mtb MbtI inh)
COC(=O)c1sc(=S)n(-c2cccc(Cl)c2)c1N	Mtb MbtI inh 94
Cc1cc(C(=O)CSc2nc(N)cc(N)n2)c(C)n1C	none
O=C1CCCN1C(=O)CSc1nc2c(Cl)cc(Cl)cc2[nH]1	none
CN1CCN(C(=O)c2cc3ccccc3nc2Cl)CC1	none (no result: Polio RdRp inh, MenB inh, Mtb MbtI inh)
O=C(NC1(C(F)(F)F)Oc2ccc(Cl)cc2O1)N1CCCCC1 (stereo not drawn)	none (no result: Polio RdRp inh, AID504770, MenB inh)
O=C1c2c(O)ccc(O)c2C(=O)c2c(NCCNCCO)ccc(NCCNCCO)c21	Polio RdRp inh -53
O=C(NC1(O)C(=O)c2ccccc2C1=O)c1cnn(-c2ccccc2)c1C(F)(F)F	Polio RdRp inh 48.0
C=C1c2c(Cl)ccc(O)c2C(O)=C2C(=O)[C@]3(O)C(O)=C(C(N)=O)C(=O)[C@@H](N(C)C)[C@@H]3[C@@H](O)[C@H]12	AID504770 -4.2
CCOC(=O)C1=C(N)N2C(=O)C(C)SC2=C(C(=O)OC)C1c1ccc(C)cc1 (stereo not drawn)	none
CCOc1ccc(CCNC(=O)Cc2ncn[nH]2)cc1OCC	none (no result: Mtb MbtI inh)
NC(=O)N/N=C/c1ccc([N+](=O)[O-])o1	AID504770 -3.5
C=CCn1c(C2COc3ccccc3O2)n[nH]c1=S (stereo not drawn)	Mtb MbtI inh 97.8
O=C(N1CCN(Cc2ccc3c(c2)OCO3)CC1)N1c2ccccc2Sc2ccccc21	none
O=Nc1ccc(NNC(=O)c2ccccc2O)cc1	AID504770 -2.85
Cc1cccc2nc(-c3ccccn3)c(Nc3ccc(F)cc3)n12	none (no result: AID504770, MenB inh, Mtb MbtI inh)
Cc1ccc(C(=O)NC2(O)C(=O)c3ccccc3C2=O)cc1C	none (no result: Polio RdRp inh, MenB inh, Mtb MbtI inh)
CN(C)c1nc(-c2ccccc2)c(CC(=O)O)s1	none
Cn1c(SCC(=O)N(c2ccccc2)C2CCCCC2)nc2cc(S(N)(=O)=O)ccc21	Polio RdRp inh 79
CC(=O)Oc1ccc(-c2ccccc2)cc1	none
CC1=CC(=O)C(N(C)c2ccccc2)=CC1=O	Mtb MbtI inh 85 (no result: MenB inh)
O=C(CCn1c(=O)oc2ccccc21)Oc1cccc(Cl)c1	none (no result: Polio RdRp inh, MenB inh, Mtb MbtI inh)
NC(=S)N1CCOCC1	none
C/C(=N\NC(=O)C(F)(F)F)c1ccccc1O	MenB inh 34
CCCn1c2ccc(F)cc2c2nc3n(c(=O)c21)CCS3	none
C=CCN1C(=O)NC(=O)/C(=C/c2ccco2)C1=O	Mtb MbtI inh 98
O=C(CSC1=NCCN1)C1COc2ccccc2O1 (stereo not drawn)	MenB inh 84.0
N=C(N)c1cccc(NC(=O)Nc2cccc(C(=N)N)c2)c1	Polio RdRp inh 88 (no result: Mtb MbtI inh)
Cn1c(SCC#N)nc2c(c1=O)C1(CCCCC1)Cc1ccccc1-2	none
CCOC(=O)C1=CN(C2CCCC2)C=C(C(=O)OCC)C1c1ccccc1C	none
CCCC(=O)Oc1ccccc1NS(=O)(=O)c1ccccc1	none
O=c1c(Cl)c[nH]n(-c2ccccc2)c1=O	none
Oc1ccc(Cl)cc1Sc1cc(Cl)ccc1O	AID504770 -7.1 (no result: Mtb MbtI inh)
O=C(NCC1CCN(S(=O)(=O)c2ccc(Cl)cc2)CC1)C1CCCO1 (stereo not drawn)	none
Cc1cc(C)c2cccnc2c1O	AID504770 -2.4
CC(C)c1nc(=S)[nH][nH]1	Polio RdRp inh 84, Mtb MbtI inh 87
COc1ccc2c(c1)c1nc(N(C)C)nc3c1n2CCN3C	Polio RdRp inh 6.0
O=C(Cc1coc2cc(O)ccc12)OCC(=O)c1ccc2[nH]c(=O)[nH]c2c1	Polio RdRp inh 72.0
CCCCCCCc1c(COC)[nH]c(=S)[nH]c1=O	Mtb MbtI inh 55
Cc1cc(C)c2c(-n3cccc3)n[nH]c2n1	none (no result: Polio RdRp inh, MenB inh, Mtb MbtI inh)
CCOC(=O)c1c(NC(=O)c2cc(-c3cccc(OC)c3)on2)sc2c1CCCC2	Polio RdRp inh 77.0 (no result: AID504770, MenB inh, Mtb MbtI inh)
CC1=CC(=N/C(C)=N/S(=O)(=O)c2ccc(C)cc2)C=C(C)C1=O	Mtb MbtI inh 86
O=C(O)c1cn(C2CC2)c2cc(N3CCNCC3)c(F)cc2c1=O	AID504770 -3.4
CCc1ccc(CN2CCN(CC)CC2)cc1	MenB inh 35
O=C(CC(SC1CCCCC1)C(=O)O)c1ccc(Br)cc1 (stereo not drawn)	none (no result: Mtb MbtI inh)
COc1ccc(NC(=O)c2c(NC(=O)c3ccncc3)sc3c2CCC(C(C)(C)C)C3)cc1 (stereo not drawn)	none (no result: AID504770, MenB inh, Mtb MbtI inh)
Cn1c(=O)[nH]c2nnc(-c3ccccn3)nc2c1=O	Polio RdRp inh 89
